Measurements: PubChem BioAssay AID488809 (Broad Institute, 2010)
Entries with a potency or affinity are not part of this list. Results filed as inconclusive are left out. The source made the active and inactive calls. How the calls were made is not given here.

Experiment: cytotoxicity in NIH-3T3 fibroblasts, dose response, cytotoxicity control for antifungal drug resistance project, cell-based, Alamar Blue, fluconazole, dry powder (AID 488809)
Details: NIH-3T3 fibroblasts + fluconazole, Alamar Blue viability, 48 h; series mostly up to 26 µM; activity change, negative = toxicity: at the top concentration

Row | Structure (SMILES) | activity change, negative = toxicity
1 | COC(=O)Cn1nc(-c2ccccc2)c2cc(Cl)ccc21 | -27.8% (inactive)
2 | O=C(O)c1c2ccccc2nn1Cc1ccc(Cl)cc1 | -10.5% (inactive)
3 | O=C(c1ccc(Cl)cc1)N1CCN(c2ccccn2)CC1 | -27.1% (inactive)
4 | Cc1ccc(C(=O)N2CCN(c3ccnc4cc(Cl)ccc34)CC2)cc1 | -43.6% (inactive)
5 | COC(=O)Cn1nc(-c2ccc(Cl)cc2)c2ccccc21 | -3.6% (inactive)
6 | CNC(=O)Cn1nc(-c2ccccc2)c2ccccc21 | -27.9% (inactive)
7 | O=C(Cn1c2ccccc2c2nc3n(c(=O)c21)CCS3)N1CCCC1 | -31.6% (inactive)
8 | O=C(c1ccc(Cl)cc1)N1CCN(c2ccc(Cl)cc2)CC1 | -4.29% (inactive)
9 | COC(=O)Cn1nc(-c2ccccc2)c2ccccc21 | -21.6% (inactive)
10 | O=C(Cn1c2ccccc2c2nc3n(c(=O)c21)CCS3)NCCc1ccc(Cl)cc1 | -24.4% (inactive)
11 | COC(=O)Cn1nc(C)c2ccccc21 | -27.1% (inactive)
12 | O=c1c2[nH]c3ccccc3c2nc2n1CCS2 | -20.2% (inactive)
13 | CCOC(=O)c1c2ccccc2nn1Cc1ccc(Cl)cc1 | -15.4% (inactive)
14 | CC1CCN(C(=O)Cn2c3ccccc3c3nc4n(c(=O)c32)CCS4)CC1 | -29.2% (inactive)
15 | O=C(O)c1nn(Cc2ccc(Cl)cc2)c2ccccc12 | -16% (inactive)
16 | O=C(Cn1c2ccccc2c2nc3n(c(=O)c21)CCCS3)c1ccc(F)cc1 | -25.7% (inactive)
17 | COC(=O)Cn1nc(-c2ccc(C)cc2)c2ccccc21 | -25.3% (inactive)
18 | COc1ccc(OC)c2c(C)cc(N3CCN(C(=O)c4ccc(Cl)cc4)CC3)nc12 | -28.7% (inactive)
19 | CCCCNC(=O)N1CCN(c2ccnc3cc(Cl)ccc23)CC1 | -26.3% (inactive)
20 | O=C(Cn1nc(-c2ccccc2)c2cc(Cl)ccc21)N1CCOCC1 | -33% (inactive)
21 | O=C(c1ccccc1)N1CCN(c2ccnc3cc(Cl)ccc23)CC1 | -29.5% (inactive)
22 | CCCNC(=O)Cn1nc(-c2ccccc2)c2ccccc21 | -10.7% (inactive)
23 | Cc1nn(S(C)(=O)=O)c2ccccc12 | -23.7% (inactive)
24 | O=C(Cn1nc(C(=O)N2CCCCC2)c2ccccc21)N1CCOCC1 | -21.6% (inactive)
25 | COc1ccc2c(c1)c1nc3n(c(=O)c1n2CC(=O)N1CCC(C)CC1)CCS3 | 15.5% [at 2.6 µM] (inactive)
